In PubChem BioAssay AID1345085 (National Center for Advancing Translational Sciences (NCATS), 2018):
Records with an inconclusive call do not appear. The source made the active and inactive calls. Calls come from the whole dose curve; as a rule, active = well fitted cell-killing curve with a large enough effect; inconclusive = small, poorly fitted or top-dose-only effect, or effect the other way; inactive = no such curve, though single readings can be large or run the other way.

Tested on: PA-1
Assay: Confirmatory qHTS for gynecologic anti-cancer compounds from libraries of approved drugs and bioactive compounds; note: nearly all actives have a fitted effect of over 55% in size
Conditions: gynecologic cancer cell panel viability, ATPlite luminescence, 48 h; series mostly up to 57.6 µM; activity change, negative = viability loss: at the top concentration
Summary of the method: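 Cells (1,000/well) plated 16 h, then exposed 48 h at 37 °C to 11 concentrations (1:3) from 57.5 uM to 0.977 nM. Viability by ATPlite luminescence after 15 min; IC50 derived, with HEK 293T used for selectivity index.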
% is set by controls: 0 for no effect and ±100 for the full control effect; potency is the fitted concentration of half-maximal effect.

Row | SMILES | Potency | activity change, negative = viability loss
1 | C/C=C(/C)C(=O)O[C@H]1C(C)=C2[C@H]([C@@H]1OC(=O)CCCCCCC)[C@@](C)(OC(C)=O)C[C@H](OC(=O)CCC)[C@@]1(O)[C@H]2OC(=O)[C@@]1(C)O | 48.5 nM (active) | 
2 | O=C(O)Cc1ccccc1 |  | 11.7% (inactive)
3 | C[C@H]1CCC/C=C/C2C[C@H](O)C[C@H]2[C@H](O)/C=C/C(=O)O1 (stereo partly drawn) | 172 nM (active) | 
4 | C=C(C)[C@H]1Cc2c(ccc3c2O[C@@H]2COc4cc(OC)c(OC)cc4[C@@H]2C3=O)O1 | 27.3 nM (active) | 
5 | CCOc1ccccc1-n1c(C(C)N2CCN(C(=O)COc3ccc(Cl)cc3)CC2)nc2ccccc2c1=O (stereo not drawn) | 13700 nM (active) | 
6 | CCNC(=O)C[C@@H]1N=C(c2ccc(Cl)cc2)c2cc(OC)ccc2-n2c(C)nnc21 | 4320 nM (active) | 
7 | C[C@]12CC[C@H]3[C@@H](CCC4=CC(=O)CC[C@@H]43)[C@@H]1CC[C@@H]2OC(=O)CCc1ccccc1 |  | -4.23% (inactive)
8 | Cc1sc2c(c1C)C(c1ccc(Cl)cc1)=NC(CC(=O)OC(C)(C)C)c1nnc(C)n1-2 (stereo not drawn) | 1530 nM (active) | 
